Results filed as inconclusive are left out. Activity calls are given as the source filed them. Calls follow the shape of the full dose curve.
Biological target: Peroxisome proliferator-activated receptor delta (Homo sapiens) (UniProt Q03181)
Assay: qHTS assay for small molecule agonists of peroxisome proliferator-activated receptor delta signaling (AID 588534)
Conditions: HEK293T PPARdelta-UAS-bla, beta-lactamase ratio, 18 h; series mostly up to 76.7 µM
How it was run: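 Cell-based beta-lactamase reporter assay run in agonist mode: cells seeded and incubated 5 hrs at 37 C, compounds added and incubated 18 hrs at 37 C. CCF4 dye fluorescence read after 2 hrs at RT; EC50 and efficacy from Hill fits.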

Peroxisome proliferator-activated receptor delta (Homo sapiens), sequence (Q03181 whole entry, looked up): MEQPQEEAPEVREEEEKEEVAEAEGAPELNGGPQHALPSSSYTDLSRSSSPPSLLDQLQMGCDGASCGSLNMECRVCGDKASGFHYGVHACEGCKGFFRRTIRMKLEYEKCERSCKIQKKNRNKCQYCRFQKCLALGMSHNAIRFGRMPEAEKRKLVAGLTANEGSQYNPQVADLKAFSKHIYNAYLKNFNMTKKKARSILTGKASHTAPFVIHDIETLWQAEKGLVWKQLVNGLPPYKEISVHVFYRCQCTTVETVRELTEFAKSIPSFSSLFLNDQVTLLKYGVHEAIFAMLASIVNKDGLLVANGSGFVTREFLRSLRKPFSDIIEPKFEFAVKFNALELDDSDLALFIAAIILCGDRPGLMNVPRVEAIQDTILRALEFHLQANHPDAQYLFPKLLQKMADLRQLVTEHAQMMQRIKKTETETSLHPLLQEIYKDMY

| Compound | outcome |
| --- | --- |
| C[C@@H]1O[C@@H](O[C@@H]2[C@@H](O)[C@H](OCCc3ccc(O)c(O)c3)O[C@H](CO[C@@H]3O[C@H](CO)[C@@H](O)[C@H](O)[C@H]3O)[C@H]2OC(=O)/C=C/c2ccc(O)c(O)c2)[C@H](O)[C@H](O)[C@H]1O | inactive |
| OC1CCCCCCCCCCC1 | inactive |
| Cc1cc(C(=O)O)ccc1[N+](=O)[O-] | inactive |
| O=[N+]([O-])c1cccc(I)c1 | inactive |
| COCCOC(=O)c1ccccc1C(=O)OCCOC | inactive |
| CC1(C)CC(OC(=O)CCCCCCCCC(=O)OC2CC(C)(C)NC(C)(C)C2)CC(C)(C)N1 | inactive |
| C=Cc1cccc(C)c1 | inactive |
| O=C(O[C@@H](C(=O)O)[C@@H](OC(=O)c1ccccc1)C(=O)O)c1ccccc1 | inactive |
| NC(=O)c1ccccc1[N+](=O)[O-] | inactive |
| ClC/C=C/CCl | inactive |
| O=C(Cl)c1cccc(C(=O)Cl)c1 | inactive |
| Oc1cccc(Nc2ccccc2)c1 | inactive |
| CC(C)=CCC/C(C)=C/C=O | inactive |
| Nc1nc(CC(=O)O)cs1 | inactive |
| CCOC(C)=O | inactive |
| NS(=O)(=O)O | inactive |
| CN(C)c1cccc(O)c1 | inactive |
| CCNC(=S)NCC | inactive |
| CC/C=C/CCCCCCCCCCOC(C)=O | inactive |
| CCCCOCCOCCOC(C)=O | inactive |

| Compound | outcome |
| --- | --- |
| Cc1ccc(Br)cc1 | inactive |
| C=CC(=O)OCCOc1ccccc1 | inactive |
| CSc1ccc(C=O)cc1 | inactive |
| Oc1ccc(O)c2c(O)cccc12 | inactive |
| CC(C)(N=C=O)c1cccc(C(C)(C)N=C=O)c1 | inactive |
| COC(=O)c1ccccc1 | inactive |
| Cc1cccc(C(=O)O)c1 | inactive |
| CCCCCCCC/C=C\CCCCCCCC(=O)OC[C@@H](O)[C@H]1OC[C@H](O)[C@H]1O | inactive |
| O=C1CCCCC1 | inactive |
| Brc1ccc(Oc2ccc(Br)cc2)cc1 | inactive |
| ClCCl | inactive |
| O=C1CCCCCCCCCCC1 | inactive |
| Nc1cc([N+](=O)[O-])ccc1C(=O)O | inactive |
| C=CC(C)(O)CC/C=C(\C)CCC=C(C)C (stereo not given) | inactive |
| Oc1ccc2cc(SSc3ccc4cc(O)ccc4c3)ccc2c1 | inactive |
| COC(=O)c1ccccc1C(=O)O | inactive |
| Clc1cc(Cl)c(Cl)cc1Cl | inactive |
| CCCCCCC(C)OC(=O)COc1nc(F)c(Cl)c(N)c1Cl (stereo not given) | inactive |
| CC(=O)c1cc(C)oc1C | inactive |
| CC(C)(C)C(O)/C(=C\c1ccc(Cl)cc1)n1cncn1 (stereo not given) | inactive |

From PubChem BioAssay (NCATS)
